Laboratory results reported in PubChem BioAssay AID1863 (Southern Research Specialized Biocontainment Screening …, 2009).
Screen size: about 300,000 compounds; about 480 (0.16%) were called active.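 Rule for the calls: active = inhibition over 29.93%, a cutoff 3 SD above the screen mean, later confirmed by dose response; inconclusive = inhibition over 29.93% but no dose response follow-up; inactive = inhibition at most 29.93% or unconfirmed.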 The list is a sample of the results. Potency and affinity values are given separately.

Test: inhibitors of PhoP regulon expression, primary screen, Salmonella Typhimurium, GFP reporter (AID 1863);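 note: 0% = low Mg2+ inducing control and 100% = high Mg2+ repressing control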
Conditions: S. Typhimurium PhoP-regulated promoter GFP reporter, 4 h; at 50 µM; active compounds read high

inhibition, inactive:
CCn1ncc([N+](=O)[O-])c1C(=O)Nc1ccc(C)c(C)c1 -7.66%
Cc1cc2nc(N)sc2cc1C 3.73%
CN(C)c1ccc2nc3ccc(=[N+](C)C)cc-3sc2c1 -2.55%
CC1(C)Cn2c(nnc2-c2ccccc2)S1 -3.09%
O=c1[nH]c2ccccc2c(O)c1-c1ccccc1 1.77%
CC[n+]1ccccc1/C=C/c1ccc(N(C)C)cc1 -19.2%
CN(C)c1ccc(/C=C/c2ccc3ccccc3n2)cc1 0.11%
C[n+]1c(/C=C/c2ccc(O)cc2)ccc2ccccc21 18.4%
CC[n+]1c(/C=C/c2ccc(OC)c(OC)c2)ccc2ccccc21 -6.54%
CN(CCCS(=O)(=O)[O-])c1ccc(/C=C/c2ccc3ccccc3[n+]2C)cc1 0.91%
CN(C)c1ccc(/C=C/c2cccc[n+]2[O-])cc1 -8.32%
Cc1ccc(-n2ccnc(SCC(=O)NC3CCCC3)c2=O)cc1Cl -4.24%
COc1ccc(OC)c(NC(=O)C2CCN(C(=O)c3cccs3)CC2)c1 2.52%
O=C(c1cc(F)ccc1F)C1CCCN(C(=O)c2ccco2)C1 (stereo unspecified) -3.85%
COc1ccccc1N1CCN(C(=O)Nc2cccc(Cl)c2)CC1 -5.86%
Cc1c(OCC(=O)NC(Cc2ccc(Cl)cc2)C(=O)O)ccc2c(-c3ccccc3)cc(=O)oc12 (stereo unspecified) -1.09%
COc1cc(/C=C2/CC(C)OC2=O)c([N+](=O)[O-])cc1OC (stereo unspecified) 0.79%
Cc1ccsc1C(C(=O)NCc1ccccc1)N(C(=O)c1csnn1)c1ccccc1 (stereo unspecified) 12.3%
CCc1c(C)nc(N)c(C#N)c1-c1ccccc1 4.1%
O=C1CC(c2ccccc2)CC(O)=C1C=Nc1ccccc1 (stereo unspecified) -10.4%
COc1ccc(C)cc1NC(=O)NNC(=O)C1CCC(C(C)(C)C)CC1 (stereo unspecified) -7.11%
CSc1ccc(CN(C)CC(=O)NCc2ccccc2)cc1 -8.5%
O=C(c1cc2nc(-c3ccco3)cc(C(F)(F)F)n2n1)N1CCN(c2ccc(F)cc2)CC1 -5.29%
CCCCCCCCC[n+]1cccc2c3ccccc3ccc21 -3.12%
CCCCC[n+]1cccc2c3ccccc3ccc21 -3.43%
CCCCCCCC[n+]1cccc2c3ccccc3ccc21 0.34%
CCCC[n+]1c2ccccc2cc2ccccc21 20.6%
Cc1cc(-n2cc(Br)c(=O)[nH]c2=O)nc(-c2ccccc2)n1 -4.05%
O=C(C1CCC1)N1CCc2cc(S(=O)(=O)NCCN3CCN(c4ccccc4F)CC3)ccc21 13.8%
Cc1cc(C)cc(NC(=O)CC2NCCNC2=O)c1 (stereo unspecified) -1.2%
O=C(CC1CCS(=O)(=O)C1)Nc1ccc[nH]c1=O (stereo unspecified) -5.21%
Cc1sc2ccccc2[n+]1CC(=O)c1ccccc1 2.11%
Cc1sc2cc3c(c(C(=O)c4ccccc4)[n+]2c1C)-c1cccc2cccc-3c12 -2.96%
CCn1cc(C(=O)NN)c(=O)c2cc(F)c(N3CCN(C)CC3)cc21 3.03%
CCCNC(=O)c1cn(CC)c2cc(N3CCN(C(=O)c4ccco4)CC3)c(F)cc2c1=O -3.25%
CCn1cc(C(=O)NCC(C)C)c(=O)c2cc(F)c(N3CCN(C(=O)c4ccco4)CC3)cc21 5.43%
CCn1cc(C(=O)N[C@H](C)c2ccccc2)c(=O)c2cc(F)c(N3CCN(C)CC3)cc21 4.39%
CCn1cc(C(=O)NCCC(C)C)c(=O)c2cc(F)c(N3CCN(C)CC3)cc21 8.97%
COc1ccc(CC2(CO)CCN(C(C)COc3ccccc3)CC2)cc1 (stereo unspecified) -5.24%
O=C(NC(=S)Nc1ccc(S(=O)(=O)Nc2ncccn2)cc1)c1ccc(Br)cc1 -1.85%
Cc1cccc(NC(=O)c2cc(NC(=O)C3CC=CCC3C(=O)O)ccc2N2CCOCC2)c1 (stereo unspecified) 13.8%
CCN(CC(=O)Nc1c(F)cccc1F)C(=O)C1(c2ccccc2)CC1 -5.13%
CCC(=O)c1cn(CC(=O)NCc2cccnc2)c2ccccc12 3.99%
Cc1cc(C)cc(OC(=O)CCN2C(=O)C3C4C=CC(C5CC45)C3C2=O)c1 (stereo unspecified) 1.31%
CCOc1ccc2nc(NC(=O)C3CCN(S(=O)(=O)c4cnc[nH]4)CC3)sc2c1 1.27%
CN(C)c1cccc(C(=O)OCC(=O)N2CCc3ccccc3C2)c1 -2.35%
CC1CCN(c2nc3c(c(=O)n(C)c(=O)n3C)n2Cc2ccccc2)CC1 0.23%
O=[N+]([O-])c1ccc(NC(=S)NCC(c2cccnc2)N2CCOCC2)cc1 (stereo unspecified) -4.57%
CCCCCNC(=O)c1cn(CC)c2cc(N3CCN(C)CC3)c(F)cc2c1=O 4.54%
CCCCNC(=O)c1cn(CC)c2cc(N3CCN(C(=O)c4ccco4)CC3)c(F)cc2c1=O -7.68%
C/C(=N\OC(=O)c1ccc(F)cc1)c1ccc(F)c(F)c1 -1.74%
O=C(OCc1ccc(COC(=O)c2ccccn2)cc1)c1ccccn1 -1.35%
CCOC(=O)C1CCCN(Cc2sccc2C)C1 (stereo unspecified) 7.84%
C[C@H](NC(=O)C1CCN(S(=O)(=O)c2ccccc2)CC1)C(=O)NCc1cccc(C(F)(F)F)c1 -1.18%
COC(=O)n1c(=O)oc2cc(S(=O)(=O)N3CCOCC3)ccc21 7.81%
CN(C)C(=O)CN1C(=O)c2cccc3cccc1c23 8.86%
O=C(Nc1ccc2ncccc2c1)c1cc(Cl)ccc1Cl 0.12%
O=C(NCc1ccccc1)C(c1cccnc1)N(C(=O)c1ccccn1)c1ccc(F)cc1 (stereo unspecified) 2.95%
Cc1ccc(S(=O)(=O)N/N=C2\C(=O)C3(C)CCC2C3(C)C)cc1 (stereo unspecified) 4.91%
COc1ccc(NS(=O)(=O)c2ccc(NC(=S)NC(=O)c3cccnc3)cc2)nn1 10.7%
COc1nccnc1NS(=O)(=O)c1ccc(NC(=S)NC(=O)c2cccnc2)cc1 36%
